Results reported in PubChem BioAssay (Tox21).
Records with an inconclusive call do not appear. A structure can be active in one record and inactive in another. Active and inactive are the calls of the source. Unless noted, the call rests on the fitted dose curve; in most records, active means well fitted curve in the direction sought with a large enough effect in the repeat runs; inconclusive means weak or mixed curves; inactive means no such curve, though single readings can be large; an effect the other way counts as inactive or inconclusive.

Experiments:
[1] = target: Thyrotropin receptor (Homo sapiens) (UniProt P16473); experiment: qHTS assay to identify small molecule antagonists of the thyroid stimulating hormone receptor (TSHR) signaling pathway (AID 1259385; calls by dose curve; further: nearly all actives have a fitted effect of over 20% in size)
Procedure, shortened: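 Antagonist mode: compound-treated TSHR-expressing HEK293 cells were stimulated with 1.5 ng/mL TSH (final) in presence of Ro20-1724 for 30 min at RT. HTRF cAMP detection after 1 h; each compound tested at 15 concentrations, triplicate.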

[2] = target: Progesterone receptor (Homo sapiens) (UniProt P06401); experiment: qHTS assay to identify small molecule agonists of the progesterone receptor (PR) signaling pathway (AID 1346784; calls by dose curve; further: nearly all actives have a fitted effect of over 30% in size)
Procedure, shortened: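 PR-UAS-bla HEK 293T cells (beta-lactamase reporter under UAS) in 2% charcoal-stripped FBS, dosed with 23 nL compound after 6 hr, incubated 16hr at 37C. LiveBLAzer B/G FRET substrate added, fluorescence read after 2 hours.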

[3] = target: Progesterone receptor (Homo sapiens) (UniProt P06401); experiment: qHTS assay to identify small molecule antagonists of the progesterone receptor (PR) signaling pathway (AID 1346795; active means well fitted inhibition curve with a large enough effect in the signal ratio in the repeat runs, not every such curve was filed as active; the % refers to the signal ratio)
Procedure, shortened: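 PR-UAS-bla HEK293T cells with beta-lactamase reporter under UAS control, in 2% charcoal-stripped FBS, treated with compounds plus 1 nM promegestone (R5020, final) for 16 hr at 37C. Read-out: FRET beta-lactamase substrate fluorescence after 2 hr at room temperature.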

[4] = qHTS assay to identify small molecule antagonists of the progesterone receptor (PR) signaling pathway - cell viability counter screen (AID 1346798); further: series mostly up to about 92 µM; nearly all actives have a fitted effect of over 50% in size
Procedure, shortened: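 PR-UAS-bla HEK293T cells, 3,000/well in 2% charcoal-stripped FBS medium, dosed with compounds plus R5020 agonist and incubated 16 h at 37C. Viability then measured in the same wells by CellTiter-Glo luminescence after 30 min at RT.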

[5] = qHTS assay to identify small molecule agonists of the progesterone receptor (PR) signaling pathway - cell viability counter screen (AID 1346799; calls by dose curve; further: nearly all actives have a fitted effect of over 45% in size)
Procedure, shortened: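 Counter screen in the PR-UAS-bla HEK293T wells (2% charcoal-stripped FBS, 16 h compound exposure at 37 C) after the bla read. CellTiter-Glo added, 30 min at room temperature, luminescence read as cell viability.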

[6] = qHTS assay to identify small molecule antagonists of the TGF-beta/Smad signaling pathway - cell viability counter screen (AID 1346824); further: nearly all actives have a fitted effect of over 50% in size
Procedure, shortened: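 Cytotoxicity counter-screen run in the same wells as the beta-lactamase Smad reporter read: CellTiter-Glo luminescence after 30 min at room temperature. HEK 293T SBE-bla cells had 5 hr compound exposure at 37 C with TGF-beta1 (0.25 ng/mL stock).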

[7] = qHTS assay to identify small molecule agonists of the TGF-beta/Smad signaling pathway - cell viability counter screen (AID 1346829); further: top concentration of the series differs between compounds; nearly all actives have a fitted effect of over 45% in size
Procedure, shortened: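 After overnight seating at 37 C and 5% CO2, reporter cells got compounds for 5 hr and FRET substrate for 2 hr; cell viability then came from CellTiter-Glo luminescence.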

[8] = qHTS assay to identify small molecule agonists of the TGF-beta/Smad signaling pathway (AID 1346859; active means well fitted activation curve with a large enough effect in the signal ratio in the repeat runs, not every such curve was filed as active; the % refers to the signal ratio; further: series mostly up to about 77 µM)
Procedure, shortened: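 SBE-bla HEK293T cells plated overnight, then compound exposure for 5 h at 37 C. Beta-lactamase reporter read with LiveBLAzer B/G FRET substrate after 2 h at room temperature, fluorescence at 405 nm excitation, 460/530 nm emission.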

[9] = target: Thyrotropin-releasing hormone receptor (Homo sapiens) (UniProt P34981); experiment: qHTS assay to identify small molecule antagonists of the thyrotropin-releasing hormone receptor (TRHR) signaling pathway (AID 1346877; active means well fitted inhibition curve with a large enough effect in the repeat runs, not every such curve was filed as active; further: series mostly up to about 51 µM)
Procedure, shortened: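 TRHR-expressing HEK293 cells were seeded, cultured 18 h at 37 °C, then loaded with calcium dye for 2 h. Compounds were pre-incubated 5 min at room temperature before 1 nM TRH (final) was added, and kinetic fluorescence was recorded for 3 min.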

[10] = Human pregnane X receptor (PXR) small molecule agonists, qHTS cell viability counter screen (AID 1346977); further: nearly all actives have a fitted effect of over 50% in size
Procedure, shortened: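 PXR-Luc HepG2 cells (2,000/well, 5% charcoal-stripped FBS) preincubated 5 hr, then exposed to compounds 24 hr at 37 C. Viability read in the same wells by CellTiter-Fluor fluorescence, reagent added at 23 hr, 1 hr incubation.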

[11] = Caspase-3/7 induction in HepG2 cells by small molecules, qHTS assay (AID 1346978); further: nearly all actives have a fitted effect of over 15% in size
Procedure, shortened: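 Caspase-3/7 induction was measured by Caspase-Glo 3/7 luminescence (30 min, room temperature) after a 17 hr compound exposure of wild-type HepG2 cells seeded at 2,000 per well and pre-incubated 5 hr.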

[12] = Caspase-3/7 induction in CHO-K1 cells by small molecules, qHTS cell viability counter screen (AID 1346979); further: nearly all actives have a fitted effect of over 35% in size
Procedure, shortened: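 Wild-type CHO-K1 cells (1,500/well) treated with compound after 5 h plating; after 16 h at 37C, viability read as CellTiter-Fluor fluorescence following 1 h reagent incubation, in the same wells as the caspase read.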

[13] = Caspase-3/7 induction in CHO-K1 cells by small molecules, qHTS assay (AID 1346980); further: nearly all actives have a fitted effect of over 15% in size
Procedure, shortened: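 Luminescent Caspase-Glo 3/7 read (30min, room temperature) quantified apoptosis induction. Cells were wild-type CHO-K1, treated with compound for 17hr at 37 C and 5% CO2.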

[14] = Caspase-3/7 induction in HepG2 cells by small molecules, qHTS cell viability counter screen (AID 1346981); further: nearly all actives have a fitted effect of over 30% in size; further: potency means the concentration at half of the fitted maximal effect
Procedure, shortened: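 Wild-type HepG2 cells (2,000/well) were allowed to settle for 5 hr at 37 C, 5% CO2, then dosed with compounds in DMSO by pin transfer. After 16 hr at 37 C, CellTiter-Fluor was added and fluorescence read 1 hr later.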

[15] = target: Nuclear receptor subfamily 1 group I member 2 (Homo sapiens) (UniProt O75469); experiment: Human pregnane X receptor (PXR) small molecule agonists, qHTS assay (AID 1346982); further: nearly all actives have a fitted effect of over 35% in size; further: potency means the concentration at half of the fitted maximal effect
Procedure, shortened: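 PXR-Luc HepG2 cells (CYP3A4 promoter-driven luciferase) were seeded in medium with 5% charcoal-stripped FBS, left 5 hr at 37 C, then exposed to compounds in DMSO for 24 hr. Luminescence was read after ONE-Glo addition.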

[16] = target: Nuclear receptor subfamily 1 group I member 2 (Rattus norvegicus) (UniProt Q9R1A7); experiment: Rat pregnane X receptor (rPXR) activation by small molecules, qHTS assay (AID 1346983); conditions: rPXR luciferase reporter cells, One-Glo luminescence, 24 h; max activation: stronger effect = higher value; further: nearly all actives have a fitted effect of over 20% in size; further: potency means the concentration at half of the fitted maximal effect
Procedure, shortened: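 Luminescent readout (One-Glo luciferase, 30 min room temperature) followed 24 hr compound treatment at 37 C of rPXR cells plated 2,000 per well and preincubated 5hr; qHTS format with compounds delivered in DMSO.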

[17] = target: Nuclear receptor subfamily 1 group I member 2 (Homo sapiens) (UniProt O75469); experiment: CYP3A4 induction through human pregnane X receptor (PXR) by small molecules, qHTS assay (AID 1346984); further: nearly all actives have a fitted effect of over 40% in size
Procedure, shortened: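 DPX-2 cells (HepG2 co-transfected with PXR and CYP3A4 promoter-luciferase) treated with compounds 24 h at 37C; luciferin-IPA CYP3A4 substrate 3uM final added for 3 h, then One-Glo; luminescence read. qHTS format.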

[18] = target: Nuclear receptor subfamily 1 group I member 2 (Homo sapiens) (UniProt O75469); experiment: Human pregnane X receptor (PXR) activation by small molecules, qHTS assay (AID 1346985); further: nearly all actives have a fitted effect of over 40% in size
Procedure, shortened: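 DPX-2 cells (HepG2 co-transfected with a PXR response element and a CYP3A4-promoter luciferase construct) were seeded at 2,000 per well, rested 5 hr at 37C, then exposed to DMSO-dissolved compounds for 24 hr. Activation was read as luciferase luminescence.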

[19] = target: Thyrotropin-releasing hormone receptor (Homo sapiens) (UniProt P34981); experiment: qHTS assay to identify small molecule agonists of the thyrotropin-releasing hormone receptor (TRHR) signaling pathway (AID 1346891; calls by dose curve; further: series mostly up to about 58 µM)
Procedure, shortened: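 HEK293 cells expressing TRHR plated 18 h at 37 C/5% CO2, calcium dye-loaded 2 h at 37 C, then compound added (agonist mode); kinetic calcium fluorescence read 3 min at 1 s intervals; 15 concentrations in triplicate.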

[20] = qHTS assay to identify small molecule agonists of the estrogen receptor alpha (ER-alpha) signaling pathway in the presence of an antagonist - cell viability counter screen (AID 1259386);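 further: series mostly up to about 92 µM; cells exposed to compounds for 22 h at 37 °C before the viability read; nearly all actives have a fitted effect of over 30% in size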
Procedure, shortened: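 VM7Luc4E2 cells (endogenous full-length ER-alpha, 4×ERE-luciferase) were held 5 days in phenol red-free medium with 10% charcoal-stripped FBS, plated, then given 10.0nM ICI-182,780 and compounds at 15 concentrations for 22hr at 37C; viability read by CellTiter-Fluor fluorescence.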
On the % scale 0 is the no-effect control and ±100 the full control effect.

Sequence of Nuclear receptor subfamily 1 group I member 2 (Rattus norvegicus) (Q9R1A7 whole entry, looked up): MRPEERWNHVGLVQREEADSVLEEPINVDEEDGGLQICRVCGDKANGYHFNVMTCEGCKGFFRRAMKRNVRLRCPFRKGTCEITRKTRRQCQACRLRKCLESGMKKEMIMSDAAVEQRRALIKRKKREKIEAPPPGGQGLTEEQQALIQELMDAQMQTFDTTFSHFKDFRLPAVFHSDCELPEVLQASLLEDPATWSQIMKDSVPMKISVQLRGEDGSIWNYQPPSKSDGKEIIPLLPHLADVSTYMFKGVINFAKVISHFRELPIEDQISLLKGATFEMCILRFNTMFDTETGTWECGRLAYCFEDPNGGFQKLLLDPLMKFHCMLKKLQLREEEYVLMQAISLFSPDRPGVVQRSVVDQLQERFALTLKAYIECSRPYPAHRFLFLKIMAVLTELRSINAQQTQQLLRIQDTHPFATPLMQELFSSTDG
Sequence of Thyrotropin-releasing hormone receptor (Homo sapiens) (P34981 whole entry, looked up): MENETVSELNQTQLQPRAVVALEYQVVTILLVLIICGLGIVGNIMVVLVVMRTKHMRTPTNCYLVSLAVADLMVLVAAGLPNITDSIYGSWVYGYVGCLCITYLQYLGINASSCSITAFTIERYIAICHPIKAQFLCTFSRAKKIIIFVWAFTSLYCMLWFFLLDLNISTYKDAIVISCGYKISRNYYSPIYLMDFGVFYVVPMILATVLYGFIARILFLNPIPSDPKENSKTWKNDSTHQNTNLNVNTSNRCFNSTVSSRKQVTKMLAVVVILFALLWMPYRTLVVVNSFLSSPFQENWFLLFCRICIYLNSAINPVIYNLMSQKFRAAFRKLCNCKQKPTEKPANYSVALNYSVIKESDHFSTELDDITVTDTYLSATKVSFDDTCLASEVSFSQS
Sequence of Progesterone receptor (Homo sapiens) (P06401 whole entry, looked up): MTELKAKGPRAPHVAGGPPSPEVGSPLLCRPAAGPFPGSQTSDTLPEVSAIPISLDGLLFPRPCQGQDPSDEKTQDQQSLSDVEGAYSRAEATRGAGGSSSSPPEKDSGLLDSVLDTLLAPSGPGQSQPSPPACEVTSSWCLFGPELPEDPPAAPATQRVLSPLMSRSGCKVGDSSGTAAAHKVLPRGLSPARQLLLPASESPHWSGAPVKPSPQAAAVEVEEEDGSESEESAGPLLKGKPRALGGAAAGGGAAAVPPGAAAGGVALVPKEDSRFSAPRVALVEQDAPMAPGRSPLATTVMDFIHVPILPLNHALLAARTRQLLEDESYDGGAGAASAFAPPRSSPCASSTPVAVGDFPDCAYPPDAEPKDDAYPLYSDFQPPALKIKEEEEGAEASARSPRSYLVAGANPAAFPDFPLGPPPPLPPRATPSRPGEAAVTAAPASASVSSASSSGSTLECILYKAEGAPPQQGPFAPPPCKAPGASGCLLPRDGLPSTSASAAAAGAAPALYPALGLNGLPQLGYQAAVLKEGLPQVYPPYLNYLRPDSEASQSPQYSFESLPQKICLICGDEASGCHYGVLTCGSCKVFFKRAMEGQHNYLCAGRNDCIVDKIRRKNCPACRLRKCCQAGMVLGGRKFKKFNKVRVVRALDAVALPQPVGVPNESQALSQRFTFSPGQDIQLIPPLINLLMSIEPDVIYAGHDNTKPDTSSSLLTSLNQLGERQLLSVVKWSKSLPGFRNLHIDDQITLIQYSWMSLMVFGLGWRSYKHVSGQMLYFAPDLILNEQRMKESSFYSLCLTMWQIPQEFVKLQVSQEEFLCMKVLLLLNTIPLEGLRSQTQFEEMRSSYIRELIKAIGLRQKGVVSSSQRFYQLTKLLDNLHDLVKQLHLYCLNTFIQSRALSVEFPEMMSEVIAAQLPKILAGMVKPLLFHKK
Sequence of Thyrotropin receptor (Homo sapiens) (P16473 whole entry, looked up): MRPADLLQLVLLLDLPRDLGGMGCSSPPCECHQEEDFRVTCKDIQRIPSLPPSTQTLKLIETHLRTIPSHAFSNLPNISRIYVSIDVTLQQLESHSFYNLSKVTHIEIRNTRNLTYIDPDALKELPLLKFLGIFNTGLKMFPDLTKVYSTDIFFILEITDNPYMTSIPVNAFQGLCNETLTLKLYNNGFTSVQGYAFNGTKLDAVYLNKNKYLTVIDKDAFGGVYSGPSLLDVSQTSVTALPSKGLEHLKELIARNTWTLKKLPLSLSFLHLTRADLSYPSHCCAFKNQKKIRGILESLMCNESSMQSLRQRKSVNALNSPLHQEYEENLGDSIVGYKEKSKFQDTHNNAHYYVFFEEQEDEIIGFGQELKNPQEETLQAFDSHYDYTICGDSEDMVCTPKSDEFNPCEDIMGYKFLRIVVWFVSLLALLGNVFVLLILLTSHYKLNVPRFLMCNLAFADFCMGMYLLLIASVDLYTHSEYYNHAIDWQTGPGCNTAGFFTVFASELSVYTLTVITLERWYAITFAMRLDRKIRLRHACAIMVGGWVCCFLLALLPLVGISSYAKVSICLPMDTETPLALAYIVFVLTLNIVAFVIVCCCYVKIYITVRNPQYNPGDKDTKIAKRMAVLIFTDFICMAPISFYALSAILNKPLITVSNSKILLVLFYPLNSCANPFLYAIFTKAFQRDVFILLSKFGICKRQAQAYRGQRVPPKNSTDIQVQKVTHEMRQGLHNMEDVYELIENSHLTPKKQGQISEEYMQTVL
Sequence of Nuclear receptor subfamily 1 group I member 2 (Homo sapiens) (O75469 whole entry, looked up): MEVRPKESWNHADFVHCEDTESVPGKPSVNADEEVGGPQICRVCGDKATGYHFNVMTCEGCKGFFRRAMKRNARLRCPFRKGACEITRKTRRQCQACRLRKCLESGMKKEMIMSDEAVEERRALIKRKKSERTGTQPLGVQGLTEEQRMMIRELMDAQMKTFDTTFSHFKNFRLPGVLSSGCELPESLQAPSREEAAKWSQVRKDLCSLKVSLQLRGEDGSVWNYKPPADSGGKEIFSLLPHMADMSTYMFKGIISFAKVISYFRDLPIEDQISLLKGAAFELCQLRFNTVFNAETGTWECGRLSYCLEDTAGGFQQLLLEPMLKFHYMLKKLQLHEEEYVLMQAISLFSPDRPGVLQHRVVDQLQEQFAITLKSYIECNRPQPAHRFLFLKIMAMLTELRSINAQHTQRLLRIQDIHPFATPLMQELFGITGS

OC[C@@H](O)[C@H]1O[C@@H]2O[C@H](C(Cl)(Cl)Cl)O[C@@H]2[C@H]1O
inactive: outcome [1] | Potency [2] | Potency [3] | Potency [4] | outcome [5] | Potency [6] | Potency [7] | outcome [8] | outcome [9] | Potency [10] | outcome [11] | Potency [12] | outcome [13] | Potency [14] | Potency [15] | max activation [16] -1.13% | Potency [17] | Potency [18]

C=CC#N
inactive: outcome [1] | Potency [2] | Potency [3] | Potency [4] | outcome [5] | Potency [6] | Potency [7] | outcome [8] | outcome [9] | Potency [10] | outcome [11] | Potency [12] | outcome [13] | Potency [14] | Potency [15]

Nc1nc(N)nc(NC2CC2)n1
inactive: outcome [1] | Potency [2] | Potency [3] | Potency [4] | outcome [5] | Potency [6] | Potency [7] | outcome [8] | outcome [9] | Potency [10] | outcome [11] | Potency [12] | outcome [13] | Potency [14] | Potency [15] | max activation [16] -4.09% | Potency [17] | Potency [18]

O=C(O)CCCc1ccc(N(CCCl)CCCl)cc1
inactive: outcome [1] | Potency [2] | Potency [3] | Potency [4] | outcome [5] | Potency [6] | Potency [7] | outcome [8] | outcome [9] | outcome [19] | Potency [10] | outcome [11] | outcome [13] | Potency [15]
54.7 µM (active) and inactive: Potency [14]

CC(C)c1cccc(C(C)C)c1O
inactive: outcome [1] | Potency [2] | Potency [3] | Potency [4] | outcome [5] | Potency [6] | Potency [7] | outcome [8] | outcome [9] | outcome [19] | Potency [10] | outcome [11] | Potency [12] | outcome [13] | Potency [14]

O=[N+]([O-])c1cc([As](=O)(O)O)ccc1O
inactive: outcome [1] | Potency [2] | Potency [3] | Potency [4] | outcome [5] | Potency [6] | Potency [7] | outcome [8] | outcome [9] | Potency [10] | outcome [11] | Potency [12] | outcome [13] | Potency [14] | Potency [15] | Potency [17] | Potency [18]
active: Potency [16] 12.6 µM

Sc1ccccc1
inactive: outcome [1] | Potency [2] | Potency [3] | Potency [4] | outcome [5] | Potency [6] | Potency [7] | outcome [8] | outcome [9] | Potency [10] | outcome [11] | Potency [12] | outcome [13] | Potency [14] | Potency [15]

CCOP(=S)(OCC)Oc1ccc([N+](=O)[O-])cc1
inactive: outcome [1] | Potency [20] | Potency [2] | Potency [4] | Potency [6] | Potency [7] | outcome [8] | outcome [9] | outcome [19] | Potency [10] | outcome [11] | outcome [13] | Potency [14]
active: Potency [15] 49.2 µM

N#Cc1cccc(C#N)c1
inactive: outcome [1] | Potency [2] | Potency [3] | Potency [4] | outcome [5] | Potency [6] | Potency [7] | outcome [8] | outcome [9] | Potency [10] | outcome [11] | outcome [13] | Potency [14] | Potency [15]
